Measurements published in the supplement of paper PMC4466140.

These binders were tested against AgAbp1 (assay: SPOT peptide array binding signal intensity (averaged, normalized) (arbitrary units (background-subtracted, floor 0; scale differs between SH3 domains)); higher = stronger binding of the SH3 domain to the peptide).
Procedure: (§1)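 GST-tagged SH3 domains from S. cerevisiae (Sc), A. gossypii (Ag), C. albicans (Ca) and S. pombe (Sp) were incubated at 10 ug/ml overnight at 4 C on cellulose SPOT membranes carrying 292 synthetic 15-mer peptides mined from the S. cerevisiae proteome (cysteines replaced by serines). Binding was detected with anti-GST antibody, HRP secondary and chemiluminescence, quantified with Genespotter, and reported as normalized spot intensities averaged over biological replicates.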

Row | Binder | SPOT peptide array binding signal intensity
1 | LKVTPGRRAPTISKI | 22

Each binder was assayed against AgBbc1 in the same assay as above.
Procedure: as §1

Row | Binder | SPOT peptide array binding signal intensity
2 | LKVTPGRRAPTISKI | 41

The binders below were run against AgBem1-D1 in the same assay as above.
Procedure: as §1

Row | Binder | SPOT peptide array binding signal intensity
3 | LKVTPGRRAPTISKI | 63.5

What follows are binders tested against AgBzz1-D1 in the same assay as above.
Procedure: as §1

Row | Binder | SPOT peptide array binding signal intensity
4 | LKVTPGRRAPTISKI | 81

What follows are binders tested against AgBzz1-D2 in the same assay as above.
Procedure: as §1

Row | Binder | SPOT peptide array binding signal intensity
5 | LKVTPGRRAPTISKI | 24

What follows are binders tested against AgCyk3 in the same assay as above.
Procedure: as §1

Row | Binder | SPOT peptide array binding signal intensity
6 | LKVTPGRRAPTISKI | 3

Each binder was assayed against AgFus1 in the same assay as above.
Procedure: as §1

Row | Binder | SPOT peptide array binding signal intensity
7 | LKVTPGRRAPTISKI | 22

The binders below were run against AgHof1 in the same assay as above.
Procedure: as §1

Row | Binder | SPOT peptide array binding signal intensity
8 | LKVTPGRRAPTISKI | 15

What follows are binders tested against AgHse1 in the same assay as above.
Procedure: as §1

Row | Binder | SPOT peptide array binding signal intensity
9 | LKVTPGRRAPTISKI | 18.5

What follows are binders tested against AgLsb1 in the same assay as above.
Procedure: as §1

Row | Binder | SPOT peptide array binding signal intensity
10 | LKVTPGRRAPTISKI | ≤ 0

These binders were tested against AgLsb4 in the same assay as above.
Procedure: as §1

Row | Binder | SPOT peptide array binding signal intensity
11 | LKVTPGRRAPTISKI | ≤ 0

What follows are binders tested against AgMyo5 in the same assay as above.
Procedure: as §1

Row | Binder | SPOT peptide array binding signal intensity
12 | LKVTPGRRAPTISKI | 5.5

These binders were tested against AgNbp2 in the same assay as above.
Procedure: as §1

Row | Binder | SPOT peptide array binding signal intensity
13 | LKVTPGRRAPTISKI | 1920

These binders were tested against AgRvs167 in the same assay as above.
Procedure: as §1

Row | Binder | SPOT peptide array binding signal intensity
14 | LKVTPGRRAPTISKI | 1.17

Each binder was assayed against AgSho1 in the same assay as above.
Procedure: as §1

Row | Binder | SPOT peptide array binding signal intensity
15 | LKVTPGRRAPTISKI | ≤ 0

Each binder was assayed against AgSla1-D1-D2 in the same assay as above.
Procedure: as §1

Row | Binder | SPOT peptide array binding signal intensity
16 | LKVTPGRRAPTISKI | 7.5

These binders were tested against AgSla1-D3 in the same assay as above.
Procedure: as §1

Row | Binder | SPOT peptide array binding signal intensity
17 | LKVTPGRRAPTISKI | 1

What follows are binders tested against CaAbp1-D1 in the same assay as above.
Procedure: as §1

Row | Binder | SPOT peptide array binding signal intensity
18 | LKVTPGRRAPTISKI | 435

What follows are binders tested against CaAbp1-D2 in the same assay as above.
Procedure: as §1

Row | Binder | SPOT peptide array binding signal intensity
19 | LKVTPGRRAPTISKI | 160

The binders below were run against CaBbc1 in the same assay as above.
Procedure: as §1

Row | Binder | SPOT peptide array binding signal intensity
20 | LKVTPGRRAPTISKI | 247

What follows are binders tested against CaBem1-D1 in the same assay as above.
Procedure: as §1

Row | Binder | SPOT peptide array binding signal intensity
21 | LKVTPGRRAPTISKI | 5

These binders were tested against CaBzz1-D1 in the same assay as above.
Procedure: as §1

Row | Binder | SPOT peptide array binding signal intensity
22 | LKVTPGRRAPTISKI | 154

These binders were tested against CaBzz1-D2 in the same assay as above.
Procedure: as §1

Row | Binder | SPOT peptide array binding signal intensity
23 | LKVTPGRRAPTISKI | 148

These binders were tested against CaCyk3 in the same assay as above.
Procedure: as §1

Row | Binder | SPOT peptide array binding signal intensity
24 | LKVTPGRRAPTISKI | 18

The binders below were run against CaFus1 in the same assay as above.
Procedure: as §1

Row | Binder | SPOT peptide array binding signal intensity
25 | LKVTPGRRAPTISKI | ≤ 0

What follows are binders tested against CaHof1 in the same assay as above.
Procedure: as §1

Row | Binder | SPOT peptide array binding signal intensity
26 | LKVTPGRRAPTISKI | 0.5

What follows are binders tested against CaHse1 in the same assay as above.
Procedure: as §1

Row | Binder | SPOT peptide array binding signal intensity
27 | LKVTPGRRAPTISKI | 0.5

These binders were tested against CaLsb1 in the same assay as above.
Procedure: as §1

Row | Binder | SPOT peptide array binding signal intensity
28 | LKVTPGRRAPTISKI | ≤ 0

Each binder was assayed against CaLsb4 in the same assay as above.
Procedure: as §1

Row | Binder | SPOT peptide array binding signal intensity
29 | LKVTPGRRAPTISKI | ≤ 0

These binders were tested against CaMyo5 in the same assay as above.
Procedure: as §1

Row | Binder | SPOT peptide array binding signal intensity
30 | LKVTPGRRAPTISKI | 6.25

What follows are binders tested against CaNbp2 in the same assay as above.
Procedure: as §1

Row | Binder | SPOT peptide array binding signal intensity
31 | LKVTPGRRAPTISKI | 2720

Each binder was assayed against CaRvs167 in the same assay as above.
Procedure: as §1

Row | Binder | SPOT peptide array binding signal intensity
32 | LKVTPGRRAPTISKI | 1.5

What follows are binders tested against CaRvs167-3 in the same assay as above.
Procedure: as §1

Row | Binder | SPOT peptide array binding signal intensity
33 | LKVTPGRRAPTISKI | 27.5

Each binder was assayed against CaSho1 in the same assay as above.
Procedure: as §1

Row | Binder | SPOT peptide array binding signal intensity
34 | LKVTPGRRAPTISKI | 15.5

The binders below were run against CaSla1-D1-D2 in the same assay as above.
Procedure: as §1

Row | Binder | SPOT peptide array binding signal intensity
35 | LKVTPGRRAPTISKI | 56

The binders below were run against CaSla1-D3 in the same assay as above.
Procedure: as §1

Row | Binder | SPOT peptide array binding signal intensity
36 | LKVTPGRRAPTISKI | 1.5

Each binder was assayed against ScAbp1 in the same assay as above.
Procedure: as §1

Row | Binder | SPOT peptide array binding signal intensity
37 | LKVTPGRRAPTISKI | 21

Each binder was assayed against ScBbc1 in the same assay as above.
Procedure: as §1

Row | Binder | SPOT peptide array binding signal intensity
38 | LKVTPGRRAPTISKI | 1.75

The binders below were run against ScBem1-D1 in the same assay as above.
Procedure: as §1

Row | Binder | SPOT peptide array binding signal intensity
39 | LKVTPGRRAPTISKI | 9

These binders were tested against ScBzz1-D1 in the same assay as above.
Procedure: as §1

Row | Binder | SPOT peptide array binding signal intensity
40 | LKVTPGRRAPTISKI | 26

The binders below were run against ScBzz1-D2 in the same assay as above.
Procedure: as §1

Row | Binder | SPOT peptide array binding signal intensity
41 | LKVTPGRRAPTISKI | 5.5

The binders below were run against ScCyk3 in the same assay as above.
Procedure: as §1

Row | Binder | SPOT peptide array binding signal intensity
42 | LKVTPGRRAPTISKI | 10

The binders below were run against ScFus1 in the same assay as above.
Procedure: as §1

Row | Binder | SPOT peptide array binding signal intensity
43 | LKVTPGRRAPTISKI | 0.5

The binders below were run against ScHof1 in the same assay as above.
Procedure: as §1

Row | Binder | SPOT peptide array binding signal intensity
44 | LKVTPGRRAPTISKI | ≤ 0

The binders below were run against ScHse1 in the same assay as above.
Procedure: as §1

Row | Binder | SPOT peptide array binding signal intensity
45 | LKVTPGRRAPTISKI | 99

Each binder was assayed against ScLsb1 in the same assay as above.
Procedure: as §1

Row | Binder | SPOT peptide array binding signal intensity
46 | LKVTPGRRAPTISKI | ≤ 0

The binders below were run against ScLsb2 in the same assay as above.
Procedure: as §1

Row | Binder | SPOT peptide array binding signal intensity
47 | LKVTPGRRAPTISKI | 3

The binders below were run against ScLsb3 in the same assay as above.
Procedure: as §1

Row | Binder | SPOT peptide array binding signal intensity
48 | LKVTPGRRAPTISKI | 21.5

These binders were tested against ScLsb4 in the same assay as above.
Procedure: as §1

Row | Binder | SPOT peptide array binding signal intensity
49 | LKVTPGRRAPTISKI | ≤ 0

The binders below were run against ScMyo3 in the same assay as above.
Procedure: as §1

Row | Binder | SPOT peptide array binding signal intensity
50 | LKVTPGRRAPTISKI | 39.5

What follows are binders tested against ScMyo5 in the same assay as above.
Procedure: as §1

Row | Binder | SPOT peptide array binding signal intensity
51 | LKVTPGRRAPTISKI | 20.2

Each binder was assayed against ScNbp2 in the same assay as above.
Procedure: as §1

Row | Binder | SPOT peptide array binding signal intensity
52 | LKVTPGRRAPTISKI | 4490

Each binder was assayed against ScPex13 in the same assay as above.
Procedure: as §1

Row | Binder | SPOT peptide array binding signal intensity
53 | LKVTPGRRAPTISKI | ≤ 0

These binders were tested against ScRvs167 in the same assay as above.
Procedure: as §1

Row | Binder | SPOT peptide array binding signal intensity
54 | LKVTPGRRAPTISKI | 0.333

Each binder was assayed against ScSho1 in the same assay as above.
Procedure: as §1

Row | Binder | SPOT peptide array binding signal intensity
55 | LKVTPGRRAPTISKI | 33

These binders were tested against ScSla1-D1-D2 in the same assay as above.
Procedure: as §1

Row | Binder | SPOT peptide array binding signal intensity
56 | LKVTPGRRAPTISKI | 61.5

What follows are binders tested against ScSla1-D3 in the same assay as above.
Procedure: as §1

Row | Binder | SPOT peptide array binding signal intensity
57 | LKVTPGRRAPTISKI | 32.8

The binders below were run against SpAbp1-D1 in the same assay as above.
Procedure: as §1

Row | Binder | SPOT peptide array binding signal intensity
58 | LKVTPGRRAPTISKI | 170

These binders were tested against SpBbc1 in the same assay as above.
Procedure: as §1

Row | Binder | SPOT peptide array binding signal intensity
59 | LKVTPGRRAPTISKI | 1

What follows are binders tested against SpBzz1-D1 in the same assay as above.
Procedure: as §1

Row | Binder | SPOT peptide array binding signal intensity
60 | LKVTPGRRAPTISKI | 332

The binders below were run against SpBzz1-D2 in the same assay as above.
Procedure: as §1

Row | Binder | SPOT peptide array binding signal intensity
61 | LKVTPGRRAPTISKI | 1.25

The binders below were run against SpCyk3 in the same assay as above.
Procedure: as §1

Row | Binder | SPOT peptide array binding signal intensity
62 | LKVTPGRRAPTISKI | 1.5

These binders were tested against SpHof1 in the same assay as above.
Procedure: as §1

Row | Binder | SPOT peptide array binding signal intensity
63 | LKVTPGRRAPTISKI | 37.8

What follows are binders tested against SpHof1-2 in the same assay as above.
Procedure: as §1

Row | Binder | SPOT peptide array binding signal intensity
64 | LKVTPGRRAPTISKI | 0.5

Each binder was assayed against SpHof1-3 in the same assay as above.
Procedure: as §1

Row | Binder | SPOT peptide array binding signal intensity
65 | LKVTPGRRAPTISKI | 165

The binders below were run against SpHse1 in the same assay as above.
Procedure: as §1

Row | Binder | SPOT peptide array binding signal intensity
66 | LKVTPGRRAPTISKI | 67.8

The binders below were run against SpLsb1 in the same assay as above.
Procedure: as §1

Row | Binder | SPOT peptide array binding signal intensity
67 | LKVTPGRRAPTISKI | ≤ 0

What follows are binders tested against SpLsb4 in the same assay as above.
Procedure: as §1

Row | Binder | SPOT peptide array binding signal intensity
68 | LKVTPGRRAPTISKI | 30

The binders below were run against SpMyo1 in the same assay as above.
Procedure: as §1

Row | Binder | SPOT peptide array binding signal intensity
69 | LKVTPGRRAPTISKI | 352

The binders below were run against SpNbp2 in the same assay as above.
Procedure: as §1

Row | Binder | SPOT peptide array binding signal intensity
70 | LKVTPGRRAPTISKI | 8

The binders below were run against SpPex13 in the same assay as above.
Procedure: as §1

Row | Binder | SPOT peptide array binding signal intensity
71 | LKVTPGRRAPTISKI | ≤ 0

These binders were tested against SpRvs167 in the same assay as above.
Procedure: as §1

Row | Binder | SPOT peptide array binding signal intensity
72 | LKVTPGRRAPTISKI | ≤ 0

What follows are binders tested against SpSla1-D1-D2 in the same assay as above.
Procedure: as §1

Row | Binder | SPOT peptide array binding signal intensity
73 | LKVTPGRRAPTISKI | 4

What follows are binders tested against SpSla1-D3 in the same assay as above.
Procedure: as §1

Row | Binder | SPOT peptide array binding signal intensity
74 | LKVTPGRRAPTISKI | ≤ 0
